Bioassay records deposited in PubChem by The Scripps Research Institute Molecular Screening Center.
GPR151 activ: activators of human GPR151 | Q8TDV0 | PathHunter beta-arrestin GPR151 cells, luminescence | activation, % at 11.2 µM | hit rate 1% among 650,000; in the data active = activation above about 4.9%
TEAD-YAP inh: TEAD-YAP interaction inhibition; HEK-TIYL cells, TEAD-Gal4/YAP UAS-luciferase luminescence; inhibition, % at 9.12 µM; hit rate 1.4% among 640,000; in the data active = inhibition above about 32%
MITF inh: inhibitors of human MITF; AlphaScreen MITF homodimerization, bead proximity signal; O75030; inhibition, % at 2.6 µM; hit rate 0.91% among 650,000; in the data active = inhibition above about 50%
Target sequence (O75030 whole entry, looked up): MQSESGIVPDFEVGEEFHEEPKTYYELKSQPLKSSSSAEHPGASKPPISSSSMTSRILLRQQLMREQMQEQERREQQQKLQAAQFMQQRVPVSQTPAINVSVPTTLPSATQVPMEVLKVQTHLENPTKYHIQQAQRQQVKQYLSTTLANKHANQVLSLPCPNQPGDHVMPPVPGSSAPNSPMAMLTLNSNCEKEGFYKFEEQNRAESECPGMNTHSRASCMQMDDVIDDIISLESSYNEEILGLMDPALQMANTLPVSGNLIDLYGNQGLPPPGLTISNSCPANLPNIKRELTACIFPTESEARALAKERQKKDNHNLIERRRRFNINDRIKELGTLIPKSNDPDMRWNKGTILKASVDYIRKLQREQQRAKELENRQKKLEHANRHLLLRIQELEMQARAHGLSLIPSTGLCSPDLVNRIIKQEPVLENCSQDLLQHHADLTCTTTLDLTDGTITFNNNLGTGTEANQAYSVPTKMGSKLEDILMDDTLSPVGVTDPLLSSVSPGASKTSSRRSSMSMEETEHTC
FBW7 activator: human FBW7 E3 ligase activation, primary screen. Q969H0. AlphaScreen FBW7–phospho-cyclin E peptide binding, activator screen. normalized activity (activation), % at 26.1 µM. hit rate 0.13% among 650,000. AID 1259310; in the data active = normalized activity above about 1.9%;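 also: purified mutant Fbw7 with reduced substrate affinity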
MITF confirm: confirmation of human MITF inhibitors | shares compounds with MITF inh | AlphaScreen MITF homodimerization, biotin/His-MITF beads | inhibition, % at 2.6 µM | hit rate 16% among 4,700 | AID 1259372;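 active = inhibition above a cutoff derived from the DMSO control wells, cut at about 28% in these data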;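 also: inhibitors lower the bead chemiluminescence by keeping MITF from dimerizing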
AlphaScreen DR: AlphaScreen optical interference, dose response counter-screen. shares compounds with MITF inh. AlphaScreen optical interference counterscreen, cell-free. IC50, µM. hit rate 6% among 480; call rule not given here
AlphaScreen intf2: counter-screen: compounds optically interfering with AlphaScreen; hit rate 7.6% among 4,700; shares compounds with MITF inh; AID 1259376; inhibition, % at 2.6 µM; LysRS AlphaScreen counterscreen, signal interference, triplicate;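 active = inhibition above a cutoff derived from the DMSO control wells, cut at about 30% in these data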
Each line names hits and unclear results; the compound was inactive in the other large screens (follow-up assays come after a bar, where shown); ! = a repeat was not active. An excerpt weighted towards active compounds, which were near 3.4% of everything screened.

N/C(=N\OC(=O)c1ccccc1)c1ccc(Cn2cc(C(F)(F)F)ccc2=O)cc1	MITF inh 53.7 | MITF confirm inactive | AlphaScreen intf2 inactive
CCOC(=O)c1ccc(NC(=O)CN2C(=O)CSCC2=O)cc1	none
COc1ccc(CN2CCN(Cc3ccc(C(F)(F)F)cc3)CC2)c(OC)c1	MITF inh 68 | MITF confirm inactive | AlphaScreen intf2 inactive
COC(=O)c1c(NC(=O)CCCOc2ccc(C)cc2)sc2c1CCCC2	MITF inh 78 | MITF confirm inactive | AlphaScreen intf2 inactive
Cc1cccc(OCC(O)CNCCCn2ccnc2)c1 (stereo not drawn)	MITF inh 65 | MITF confirm inactive | AlphaScreen intf2 inactive
Cc1c(C(=O)NCc2ccc(F)cc2)sc2ncn(Cc3ccccc3F)c(=O)c12	none
CCc1ccc(CN2CCN(C3CCN(Cc4ccccc4)CC3)CC2)cc1	MITF inh 54.9 | MITF confirm inactive | AlphaScreen intf2 inactive
CCOCC(=O)N1CCC(Cn2cnc3cc(C)c(C)cc32)CC1	MITF inh 66 | MITF confirm inactive | AlphaScreen intf2 inactive
CCN(CC)C(=O)C1CCCN(Cc2ccc(C(F)(F)F)cc2)C1 (stereo not drawn)	MITF inh 53 | MITF confirm inactive | AlphaScreen intf2 inactive
CCOc1ccc(CN2CCN(Cc3cc(OC)c(OC)cc3OC)CC2)cc1	MITF inh 74 | MITF confirm inactive | AlphaScreen intf2 inactive
O=C(NCCO)/C(=C/c1cccc([N+](=O)[O-])c1)NC(=O)c1cccc(Br)c1	none
CN(C)c1ccc(/C=C2\N=C(c3ccccc3F)N(c3ccc(Br)cc3)C2=O)cc1	none
Cc1ccc2nc(/N=C/c3cc([N+](=O)[O-])cc([N+](=O)[O-])c3O)sc2c1	MITF inh 51.2 | MITF confirm inactive | AlphaScreen intf2 inactive
CC[C@@H]1NC(=O)[C@H]2CN(C(=O)NC3CCCCC3)CCN2C1=O	MITF inh 83 | MITF confirm 71 | AlphaScreen DR inactive | AlphaScreen intf2 inactive
O=C(CCC1CCCC1)N1CCN(Cc2cccc(F)c2)CC1	MITF inh 63.0 | MITF confirm inactive | AlphaScreen intf2 inactive
NC(=O)c1ccccc1NC(=O)CCSc1ccc([N+](=O)[O-])cc1Cl	none
C=CCN(C(=O)CCc1nc(-c2ccc(C)cc2)no1)c1ccccc1	none
CCOC(=O)c1c(C)c(C(=O)NCCc2ccccc2OC)c(C)n1C	MITF inh 55.2 | MITF confirm inactive | AlphaScreen intf2 inactive
COc1ccccc1NC(=O)CC(C(=O)O)N(C)C (stereo not drawn)	none
C#CCN(C)C(=O)c1cnc2sc(C)cn2c1=O	MITF inh 56.7 | MITF confirm inactive | AlphaScreen intf2 inactive
Cc1ccc(C(=O)NC2CCSC2=O)cc1[N+](=O)[O-] (stereo not drawn)	none
Cc1ccc(NC(=O)c2ccc(NCc3ccc(F)cc3)c([N+](=O)[O-])c2)c(C)c1	none
CCOC(=O)/C(N=Nc1ccc([N+](=O)[O-])cc1)=C(\O)CCl	none
COc1cccc(CN2CCN(C3CCCCC3)CC2)c1	MITF inh 60 | MITF confirm inactive | AlphaScreen intf2 inactive
COc1ccccc1C1CC(c2ccccc2Cl)Nc2nc(N)nn21 (stereo not drawn)	none
c1ccc(Oc2cccc(OCCCCN3CCNCC3)c2)cc1	MITF inh 77 | MITF confirm inactive | AlphaScreen intf2 inactive
CCOc1cc(CN2CCN(Cc3cccnc3)CC2)ccc1OC	MITF inh 74 | MITF confirm inactive | AlphaScreen intf2 inactive
O=C1CN(Cc2ccccc2)CC(=O)N1	none
COc1cc(/C=C2\SC(=S)N(Cc3cccnc3)C2=O)ccc1O	none
